The results in this text go back to PubChem BioAssay (Tox21).

Experiment [1] can be described thus: qHTS assay to identify small molecule agonists of the estrogen receptor beta (ER-beta) signaling pathway - cell viability counter screen (AID 1259380). Note: nearly all actives have a fitted effect of over 30% in size. Note: potency is the fitted concentration of half-maximal effect. Put shortly:
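Same-well viability counter screen. Cells: ER-beta-UAS-bla HEK293T, plated 6 hr before compound, in 2% charcoal-stripped FBS. Compound exposure 16 hr, 37C; viability by CellTiter-Glo luminescence after 30 min at room temperature.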

The nature of experiment [2]: qHTS assay to identify small molecule antagonists of the estrogen receptor beta (ER-beta) signaling pathway - cell viability counter screen (AID 1259382). Note: nearly all actives have a fitted effect of over 55% in size. Note: potency is the fitted concentration of half-maximal effect. The essentials:
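Following a 6 hr plating period, HEK293T cells carrying a UAS-driven beta-lactamase reporter under ER-beta control received compounds and 1nM E2 (final). After 16 hr at 37C and 2 hr substrate loading, CellTiter-Glo luminescence indicated viability.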
On the technique in general: In qHTS, concentration-response curves come from the screen itself.

Experiment [3] has as its target Estrogen receptor (Homo sapiens) (UniProt P03372). Put plainly: qHTS assay to identify small molecule agonists of the estrogen receptor alpha (ER-alpha) signaling pathway in the presence of an antagonist (AID 1259383; calls by dose curve; note: top concentration of the series differs between compounds; nearly all actives have a fitted effect of over 15% in size). The essentials: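 Cells are hormone-deprived for 5 days (charcoal-stripped FBS, no phenol red), plated for 24hr, spiked with 10.0nM ICI-182,780, then dosed at 15 concentrations. After 22hr at 37C, ONE-Glo luminescence reports ERE-luciferase activity.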

Experiment [4] can be described thus: qHTS assay to identify small molecule agonists or antagonists of the thyroid stimulating hormone receptor (TSHR) signaling pathway - wild type cell line counter screen (AID 1259384; calls by dose curve). Put shortly: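 Wild-type HEK293 cells were plated 18 h at 37 C/5% CO2, pin-dosed with compound plus Ro20-1724 medium, held 30 min at room temperature, then given cAMP-d2 and anti-cAMP-cryptate; fluorescence was read after 1 h. Fifteen concentrations, triplicate.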

Experiment [5] deals with Thyrotropin receptor (Homo sapiens) (UniProt P16473). Put plainly: qHTS assay to identify small molecule antagonists of the thyroid stimulating hormone receptor (TSHR) signaling pathway (AID 1259385; calls by dose curve; note: nearly all actives have a fitted effect of over 20% in size). Put shortly:
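TSHR-HEK293 cells were plated and held 18 h at 37C/5% CO2, then given compound plus Ro20-1724 and stimulated with TSH at 1.5 ng/mL final. After 30 min at room temperature, cAMP was detected with cAMP-d2/anti-cAMP-cryptate (1 h) by fluorescence.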

Experiment [6] can be described thus: qHTS assay to identify small molecule agonists of the estrogen receptor alpha (ER-alpha) signaling pathway in the presence of an antagonist - cell viability counter screen (AID 1259386).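 Note: cells exposed to compounds for 22 h at 37 °C before the viability read; nearly all actives have a fitted effect of over 30% in size.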 Note: potency is the fitted concentration of half-maximal effect. Put shortly: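 Cells are starved of estrogens for 5 days in charcoal-stripped serum, seeded for 24hr and co-treated with ICI-182,780 (10.0nM final) and test compounds. After 22hr at 37C, viability is read as CellTiter-Fluor fluorescence.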

A short description of experiment [7]: qHTS assay to identify small molecule antagonists of the progesterone receptor (PR) signaling pathway - cell viability counter screen (AID 1346798). Note: nearly all actives have a fitted effect of over 50% in size. Note: potency is the fitted concentration of half-maximal effect. The essentials: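 PR-UAS-bla HEK293T cells in medium with 2% charcoal-stripped FBS were treated with compounds plus R5020 for 16 hr at 37C. Cell viability was then read by CellTiter-Glo luminescence after 30 min at room temperature in the same wells.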

Experiment [8] can be described thus: qHTS assay to identify small molecule agonists of the progesterone receptor (PR) signaling pathway - cell viability counter screen (AID 1346799; calls by dose curve; note: nearly all actives have a fitted effect of over 45% in size; note: potency is the fitted concentration of half-maximal effect). Put shortly:
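PR-UAS-bla HEK293T cells, 3,000 per well in medium with 2% charcoal-stripped FBS, were preincubated 6 hr at 37C, then exposed to compounds for 16 hr; viability was read as CellTiter-Glo luminescence after 30 min at room temperature.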

Experiment [9] can be described thus: qHTS assay to identify small molecule agonists of the TGF-beta/Smad signaling pathway - cell viability counter screen (AID 1346829). Note: nearly all actives have a fitted effect of over 45% in size. Note: potency is the fitted concentration of half-maximal effect. The essentials:
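After overnight seating at 37 C and 5% CO2, reporter cells got compounds for 5 hr and FRET substrate for 2 hr; cell viability then came from CellTiter-Glo luminescence.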

The target in experiment [10] is Thyrotropin-releasing hormone receptor (Homo sapiens) (UniProt P34981). Put plainly: qHTS assay to identify small molecule antagonists of the thyrotropin-releasing hormone receptor (TRHR) signaling pathway (AID 1346877; active = well fitted inhibition curve with a large enough effect in the repeat runs, not every such curve was filed as active; note: series mostly up to about 51 µM). Put shortly:
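Cells (TRHR-HEK293) are plated and kept 18 h at 37 °C/5% CO2. A calcium-sensitive dye is added for 2 h, compound follows for 5 min at room temperature, and TRH is then given at 1 nM final.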

The target is the same in experiment [11]. Put plainly: qHTS assay to identify small molecule agonists of the thyrotropin-releasing hormone receptor (TRHR) signaling pathway (AID 1346891; calls by dose curve; note: series mostly up to about 58 µM). Put shortly:
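TRHR-expressing HEK293 cells were plated 18 h at 37 °C/5% CO2, loaded with calcium dye 2 h at 37 °C, then given compound in DMSO; fluorescence was read kinetically for 3 min at 1 s intervals.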

For experiment [12], the target named is Estrogen receptor beta (Homo sapiens) (UniProt Q92731). Put plainly: qHTS assay to identify small molecule agonists of the estrogen receptor beta (ER-beta) signaling pathway (AID 1259377; active = well fitted activation curve with a large enough effect in the signal ratio in the repeat runs, not every such curve was filed as active; the % refers to the signal ratio). Put shortly: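 ER-beta-UAS-bla HEK293T (GripTite) cells carrying a UAS-driven beta-lactamase reporter, in medium with 2% charcoal-stripped FBS, were exposed to compounds for 16 hr at 37C; LiveBLAzer B/G FRET substrate was then added and fluorescence read after 2 hours at room temperature.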
Estrogen receptor beta (Homo sapiens), sequence (Q92731 whole entry, looked up): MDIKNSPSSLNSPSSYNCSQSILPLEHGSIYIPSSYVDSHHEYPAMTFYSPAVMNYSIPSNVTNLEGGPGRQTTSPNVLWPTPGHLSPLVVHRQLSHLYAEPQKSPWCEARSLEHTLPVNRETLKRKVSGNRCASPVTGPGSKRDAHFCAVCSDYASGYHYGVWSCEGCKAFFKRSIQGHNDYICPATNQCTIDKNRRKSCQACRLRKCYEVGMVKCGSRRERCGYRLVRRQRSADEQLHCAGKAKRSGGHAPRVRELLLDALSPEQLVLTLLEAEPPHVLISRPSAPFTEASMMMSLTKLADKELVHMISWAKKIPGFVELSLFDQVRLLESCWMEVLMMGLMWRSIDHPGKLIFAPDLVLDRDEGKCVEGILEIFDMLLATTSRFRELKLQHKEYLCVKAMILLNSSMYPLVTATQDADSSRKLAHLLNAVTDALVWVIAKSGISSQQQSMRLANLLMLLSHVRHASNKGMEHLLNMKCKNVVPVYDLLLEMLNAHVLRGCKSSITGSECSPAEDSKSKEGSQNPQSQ

Experiment [13] shares this target. Description: qHTS assay to identify small molecule antagonists of the estrogen receptor beta (ER-beta) signaling pathway (AID 1259378; active = well fitted inhibition curve with a large enough effect in the signal ratio in the repeat runs, not every such curve was filed as active; the % refers to the signal ratio; note: potency is the fitted concentration of half-maximal effect). The essentials:
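ER-beta-UAS-bla HEK293T (GripTite) cells in 2% charcoal-stripped FBS medium were preincubated 6 hr at 37C, dosed with compound, then stimulated with 1 nM E2 (final) for 16 hr; beta-lactamase reporter read by B/G FRET fluorescence after 2 hr substrate loading.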

Experiment [14] is described as follows: qHTS assay to identify small molecule agonists of the androgen receptor (AR) signaling pathway in the presence of an antagonist - cell viability counter screen (AID 1259379).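 Note: MDA-kb2 human breast cancer cells carrying an MMTV luciferase reporter; series mostly up to about 92 µM; nearly all actives have a fitted effect of over 25% in size.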 The essentials:
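Fluorescence from CellTiter-Fluor, added after 15 hr and read 1 hr later, gave cell viability. Cells were MDA-kb2 exposed to compounds (15 concentrations) in the presence of 3.0uM nilutamide at 37C, 0% CO2.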

For experiment [15], the target named is Progesterone receptor (Homo sapiens) (UniProt P06401). Put plainly: qHTS assay to identify small molecule antagonists of the progesterone receptor (PR) signaling pathway (AID 1346795; active = well fitted inhibition curve with a large enough effect in the signal ratio in the repeat runs, not every such curve was filed as active; the % refers to the signal ratio; note: potency is the fitted concentration of half-maximal effect). Put shortly: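 PR-UAS-bla HEK293T cells carrying a UAS-driven beta-lactamase reporter were plated in medium with 2% charcoal-stripped FBS and rested 6 hr at 37C. Compounds were added with 1 nM R5020 (final) for 16 hr, then FRET substrate loaded 2 hr at room temperature.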
Progesterone receptor (Homo sapiens), sequence (P06401 whole entry, looked up): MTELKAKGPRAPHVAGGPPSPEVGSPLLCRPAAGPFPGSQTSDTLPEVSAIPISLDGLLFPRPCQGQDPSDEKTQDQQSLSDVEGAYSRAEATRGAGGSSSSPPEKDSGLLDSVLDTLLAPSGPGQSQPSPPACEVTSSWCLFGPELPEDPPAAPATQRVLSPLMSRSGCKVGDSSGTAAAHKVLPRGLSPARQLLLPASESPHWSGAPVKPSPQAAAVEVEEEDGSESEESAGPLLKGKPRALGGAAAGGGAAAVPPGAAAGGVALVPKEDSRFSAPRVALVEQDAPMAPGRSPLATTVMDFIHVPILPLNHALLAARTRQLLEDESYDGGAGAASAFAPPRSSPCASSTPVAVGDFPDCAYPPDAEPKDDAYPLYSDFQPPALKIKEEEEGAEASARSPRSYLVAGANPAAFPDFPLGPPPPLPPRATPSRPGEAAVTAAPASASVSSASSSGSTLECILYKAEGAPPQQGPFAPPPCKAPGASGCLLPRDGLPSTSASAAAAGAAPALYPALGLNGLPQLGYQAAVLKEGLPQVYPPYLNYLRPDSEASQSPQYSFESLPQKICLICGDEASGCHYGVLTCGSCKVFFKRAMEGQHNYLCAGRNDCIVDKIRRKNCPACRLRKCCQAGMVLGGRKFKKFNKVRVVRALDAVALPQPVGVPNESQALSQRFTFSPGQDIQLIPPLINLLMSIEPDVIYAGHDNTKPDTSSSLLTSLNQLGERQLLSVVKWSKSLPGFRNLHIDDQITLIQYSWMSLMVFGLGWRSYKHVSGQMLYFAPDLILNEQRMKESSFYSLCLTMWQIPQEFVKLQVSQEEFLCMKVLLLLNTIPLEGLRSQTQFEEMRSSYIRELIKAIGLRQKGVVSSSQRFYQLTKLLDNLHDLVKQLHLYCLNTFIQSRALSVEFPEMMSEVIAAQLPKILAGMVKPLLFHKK

Experiment [16] is described as follows: qHTS assay to identify small molecule antagonists of the TGF-beta/Smad signaling pathway - cell viability counter screen (AID 1346824). Note: nearly all actives have a fitted effect of over 50% in size. The essentials:
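SBE-bla HEK 293T cells were plated overnight at 37 C, then given compounds in DMSO plus TGF-beta1 (added as 0.25 ng/mL solution) for 5 hr. After the bla read, CellTiter-Glo was added to the same wells and luminescence read after 30 min at room temperature.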

The nature of experiment [17]: qHTS assay to identify small molecule agonists of the TGF-beta/Smad signaling pathway (AID 1346859; active = well fitted activation curve with a large enough effect in the signal ratio in the repeat runs, not every such curve was filed as active; the % refers to the signal ratio; note: series mostly up to about 77 µM). The essentials:
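HEK 293T cells stably carrying a beta-lactamase reporter driven by the Smad binding element were seeded overnight, exposed to DMSO-dissolved compounds for 5 hr at 37 C, 5% CO2, then loaded with FRET substrate for 2 hr at room temperature.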

The target in experiment [18] is Androgen receptor (Homo sapiens) (UniProt P10275). Put plainly: qHTS assay to identify small molecule agonists of the androgen receptor (AR) signaling pathway in the presence of an antagonist (AID 1259381; calls by dose curve; note: nearly all actives have a fitted effect of over 15% in size). Put shortly:
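Cells are MDA-kb2 (human breast carcinoma, MMTV-luc, AR/GR responsive). Nilutamide is present at 3.0uM final throughout; compounds are added at 15 concentrations and incubated 16hr at 37C before ONE-Glo luminescence detection.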

Experiment [19] has as its target Progesterone receptor (Homo sapiens) (UniProt P06401). Put plainly: qHTS assay to identify small molecule agonists of the progesterone receptor (PR) signaling pathway (AID 1346784; calls by dose curve; note: nearly all actives have a fitted effect of over 30% in size). Put shortly: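 PR-UAS-bla HEK 293T cells carrying a UAS-driven beta-lactamase reporter were seeded in medium with 2% charcoal-stripped FBS, preincubated 6 hr at 37C, then exposed to compounds in DMSO for 16 hr; agonism was read by LiveBLAzer B/G FRET fluorescence.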

Molecules are shown by their SMILES. Several values for one entry are separate records, joined by “and”; a condition that tells them apart may be missing. Equal entries are not always repeated. Records with an inconclusive call do not appear. Activity calls are given as the source filed them. Unless noted, calls come from the whole dose curve; as a rule, active = well fitted curve in the direction sought with a large enough effect in the repeat runs; inconclusive = weak or mixed curves; inactive = no such curve, though single readings can be large; an effect the other way counts as inactive or inconclusive.
% is set by controls: 0 for no effect and ±100 for the full control effect.

Estrogen receptor (Homo sapiens), sequence (P03372 whole entry, looked up): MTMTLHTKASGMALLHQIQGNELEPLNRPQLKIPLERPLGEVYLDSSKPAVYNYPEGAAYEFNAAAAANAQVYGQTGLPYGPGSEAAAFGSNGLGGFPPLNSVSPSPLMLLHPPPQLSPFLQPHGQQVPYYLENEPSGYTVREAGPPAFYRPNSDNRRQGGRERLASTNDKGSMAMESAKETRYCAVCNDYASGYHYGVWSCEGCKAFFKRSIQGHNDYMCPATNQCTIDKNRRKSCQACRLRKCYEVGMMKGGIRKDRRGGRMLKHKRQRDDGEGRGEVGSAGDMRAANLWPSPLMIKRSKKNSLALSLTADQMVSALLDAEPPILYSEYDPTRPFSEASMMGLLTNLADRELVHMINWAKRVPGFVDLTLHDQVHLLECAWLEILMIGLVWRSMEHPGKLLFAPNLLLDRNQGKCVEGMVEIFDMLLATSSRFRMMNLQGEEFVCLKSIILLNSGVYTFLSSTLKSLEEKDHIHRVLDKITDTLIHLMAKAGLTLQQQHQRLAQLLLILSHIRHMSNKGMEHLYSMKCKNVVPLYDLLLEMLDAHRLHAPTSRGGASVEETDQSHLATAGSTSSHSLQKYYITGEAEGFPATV
Thyrotropin-releasing hormone receptor (Homo sapiens), sequence (P34981 whole entry, looked up): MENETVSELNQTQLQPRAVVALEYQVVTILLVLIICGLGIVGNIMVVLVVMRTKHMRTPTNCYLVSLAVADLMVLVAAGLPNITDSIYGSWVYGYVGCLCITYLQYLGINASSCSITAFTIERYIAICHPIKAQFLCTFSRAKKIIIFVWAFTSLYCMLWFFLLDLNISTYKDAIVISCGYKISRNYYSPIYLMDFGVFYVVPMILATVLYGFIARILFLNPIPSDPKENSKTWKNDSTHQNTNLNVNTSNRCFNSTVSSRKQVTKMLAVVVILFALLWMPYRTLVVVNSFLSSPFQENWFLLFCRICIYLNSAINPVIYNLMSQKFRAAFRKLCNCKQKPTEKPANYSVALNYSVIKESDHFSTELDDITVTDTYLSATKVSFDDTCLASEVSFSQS
Androgen receptor (Homo sapiens), sequence (P10275 whole entry, looked up): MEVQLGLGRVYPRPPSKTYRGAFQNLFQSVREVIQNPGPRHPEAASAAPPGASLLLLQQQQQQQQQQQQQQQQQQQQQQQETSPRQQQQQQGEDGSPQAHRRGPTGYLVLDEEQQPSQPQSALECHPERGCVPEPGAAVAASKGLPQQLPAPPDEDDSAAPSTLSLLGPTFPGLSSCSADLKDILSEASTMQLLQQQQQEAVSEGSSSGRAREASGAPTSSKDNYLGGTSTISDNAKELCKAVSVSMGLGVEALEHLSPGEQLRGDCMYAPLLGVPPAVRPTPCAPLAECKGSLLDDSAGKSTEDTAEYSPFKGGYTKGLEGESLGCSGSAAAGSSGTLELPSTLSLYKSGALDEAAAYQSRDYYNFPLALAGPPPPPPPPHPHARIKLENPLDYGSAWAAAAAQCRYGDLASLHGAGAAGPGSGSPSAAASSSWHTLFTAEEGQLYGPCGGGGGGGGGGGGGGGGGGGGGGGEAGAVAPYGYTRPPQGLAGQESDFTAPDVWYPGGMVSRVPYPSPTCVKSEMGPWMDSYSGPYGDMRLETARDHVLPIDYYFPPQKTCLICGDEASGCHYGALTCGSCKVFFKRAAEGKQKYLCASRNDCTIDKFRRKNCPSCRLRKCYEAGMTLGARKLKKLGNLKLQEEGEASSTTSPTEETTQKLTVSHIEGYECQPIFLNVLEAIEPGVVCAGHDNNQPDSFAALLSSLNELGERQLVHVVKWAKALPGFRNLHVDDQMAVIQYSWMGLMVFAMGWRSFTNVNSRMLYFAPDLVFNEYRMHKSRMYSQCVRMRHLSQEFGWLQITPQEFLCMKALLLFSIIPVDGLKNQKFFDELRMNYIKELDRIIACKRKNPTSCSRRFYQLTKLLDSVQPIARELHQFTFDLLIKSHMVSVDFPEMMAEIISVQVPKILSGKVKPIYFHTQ
Thyrotropin receptor (Homo sapiens), sequence (P16473 whole entry, looked up): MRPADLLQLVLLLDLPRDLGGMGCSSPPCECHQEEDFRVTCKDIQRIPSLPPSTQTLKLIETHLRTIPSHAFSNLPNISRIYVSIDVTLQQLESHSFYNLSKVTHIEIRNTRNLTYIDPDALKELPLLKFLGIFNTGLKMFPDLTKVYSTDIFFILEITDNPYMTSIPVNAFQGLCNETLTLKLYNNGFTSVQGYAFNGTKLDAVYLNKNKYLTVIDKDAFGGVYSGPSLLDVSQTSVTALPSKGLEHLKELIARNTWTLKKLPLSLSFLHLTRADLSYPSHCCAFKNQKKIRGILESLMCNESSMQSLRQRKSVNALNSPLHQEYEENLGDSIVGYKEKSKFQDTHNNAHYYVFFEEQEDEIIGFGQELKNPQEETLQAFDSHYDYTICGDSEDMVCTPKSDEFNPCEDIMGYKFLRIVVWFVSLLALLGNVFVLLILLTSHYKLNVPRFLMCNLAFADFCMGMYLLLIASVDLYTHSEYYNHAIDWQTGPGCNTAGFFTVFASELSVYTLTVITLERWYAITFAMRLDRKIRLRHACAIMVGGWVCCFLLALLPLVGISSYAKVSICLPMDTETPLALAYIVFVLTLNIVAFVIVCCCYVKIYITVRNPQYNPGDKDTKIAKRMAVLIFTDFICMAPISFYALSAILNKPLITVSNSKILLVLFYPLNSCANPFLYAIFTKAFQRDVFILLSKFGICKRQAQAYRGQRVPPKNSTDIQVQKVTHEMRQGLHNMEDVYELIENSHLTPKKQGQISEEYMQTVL

With `CC(C)(c1ccccc1)c1ccc(O)c(C(C)(C)c2ccccc2)c1`, the Potency in experiment [1] is 21.5 µM (active) and 30.6 µM (active); in experiment [2], 24.1 µM (active) and 30.6 µM (active); in experiment [6] it was 68 µM (active); in [7] it was 17.1 µM (active) and 48.6 µM (active); in experiment [8] it was 42.9 µM (active) and 27.3 µM (active); in experiment [9], 48.5 µM (active) and 43.6 µM (active). The Potency entry in experiment [3], in experiment [4], in experiment [5] and in [10] was “inactive” in each case. In addition, in experiment [11], the compound was called inactive.
Regarding `CCOP(=O)(OCC)OCC`, the Potency result in experiment [12], in experiment [13], in [14], in experiment [1], in [2] and in [4] was “inactive” in each case. The Potency result in experiment [5], in experiment [6], in experiment [15], in experiment [7], in experiment [8] and in [16] was “inactive” in each case. The Potency entry in [9], in experiment [17] and in [10] was “inactive” each time. The outcome in experiment [11] was inactive.
As to `CCOP(=S)(OCC)SCn1c(=O)oc2cc(Cl)ccc21`, the Potency result in experiment [12], in [14], in experiment [1], in experiment [2], in experiment [3] and in experiment [4] was “inactive” each time. Moreover, the Potency result in [6], in [7], in [8], in [16], in [9] and in [17] was “inactive” in each case. Besides, the Potency result in [10] was “inactive”. Besides, the compound was classed as inactive in [11].
With `CN(C)c1nc(=O)n(C2CCCCC2)c(=O)n1C`, the Potency entry in [12], in experiment [13], in experiment [14], in experiment [1], in experiment [2] and in [3] was “inactive” in each case. In addition, the Potency entry in experiment [4], in experiment [5], in experiment [6], in experiment [15], in experiment [7] and in experiment [8] was “inactive” each time. The Potency result in experiment [16], in experiment [9] and in experiment [10] was “inactive” throughout. The compound was called inactive in [11].
`CCC(=O)Nc1ccc(Cl)c(Cl)c1`: the Potency entry in [14], in experiment [2], in [4], in [5], in [6] and in experiment [19] was “inactive” throughout. The Potency result in experiment [7], in [8], in [16], in [9] and in experiment [10] was “inactive” in each case. For the same compound, the outcome in [18] and in experiment [11] was inactive.
As to `CCCCCCCCCC(CC)c1ccc(S(=O)(=O)O)cc1` (stereo unspecified), the Potency entry in [14], in experiment [6] and in [9] was “inactive” throughout. Also, the Potency in [7] is 30.9 µM (active) and 29.8 µM (active) and 27.3 µM (active); in experiment [8] it was 27 µM (active) [middle of 4 runs].
For the compound `CCC1(c2ccc(N)cc2)CCC(=O)NC1=O` (stereo unspecified), the Potency entry in experiment [14], in experiment [1], in [2], in [3], in experiment [6] and in experiment [19] was “inactive” each time. Also, the Potency entry in [15], in [7], in experiment [8], in experiment [16], in experiment [9] and in [17] was “inactive” throughout. The Potency entry in [10] was “inactive”. In addition, the result in [18] and in experiment [11] was inactive.
As for `CCCCCCCCCc1ccc(O)cc1`, the Potency entry in [12], in [14], in experiment [3], in experiment [4], in experiment [5] and in experiment [6] was “inactive” in each case. Also, the Potency entry in experiment [19], in [7], in experiment [8], in experiment [9], in experiment [17] and in [10] was “inactive” in each case. In addition, the Potency in experiment [13] was 19.5 µM (active); in [1] it was 13.8 µM (active) and 43.3 µM (active); in experiment [15], 27.6 µM (active) and 61.1 µM (active). Besides, the outcome in [11] was inactive.
For the compound `O=NN(c1ccccc1)c1ccccc1`, the Potency result in experiment [14], in [1], in [2], in experiment [3], in experiment [4] and in [5] was “inactive” throughout. Also, the Potency entry in experiment [6], in [19], in experiment [15], in [7], in experiment [8] and in experiment [9] was “inactive” each time. Besides, the Potency result in experiment [17] and in [10] was “inactive” in each case. The outcome in [11] was inactive.
